# Measured values reported in PubChem BioAssay (NCI).
# About 83,000 compounds went through this panel and 20% of them were active in at least one assay; those are over-represented in the sample as a whole.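 Cell lines were cultured in 96-well plates, exposed to a single compound concentration, and assessed for percent growth 48 hours later.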 Unmarked numbers belong to inactive results. The source made the active and inactive calls. How the source made its calls: active means growth percent below 10; inactive means the rest.
# Experiments:
# Assay in all cases: NCI-60 one-dose screen, 48 h (100 = growth as untreated, 0 = no growth, -100 = all killed)
# Conditions in all cases: 10 µM unless noted
# RPMI-8226 leukemia = system: RPMI-8226 leukemia
# OVCAR-8 ovarian = system: OVCAR-8 ovarian
# OVCAR-5 ovarian = system: OVCAR-5 ovarian
# OVCAR-4 ovarian = system: OVCAR-4 ovarian
# SK-OV-3 ovarian = system: SK-OV-3 ovarian
# IGROV1 ovarian = system: IGROV1 ovarian
# OVCAR-3 ovarian = system: OVCAR-3 ovarian
# HS 578T breast = system: HS 578T breast
# NCI/ADR-RES ovarian = system: NCI/ADR-RES ovarian
# T-47D breast = system: T-47D breast
Structure (SMILES),growth (RPMI-8226 leukemia),growth (OVCAR-8 ovarian),growth (OVCAR-5 ovarian),growth (OVCAR-4 ovarian),growth (SK-OV-3 ovarian),growth (IGROV1 ovarian),growth (OVCAR-3 ovarian),growth (HS 578T breast),growth (NCI/ADR-RES ovarian),growth (T-47D breast)
CN1CCN(Cc2ccc(NC(=O)c3cncc(C#Cc4cnc5ccc(N6CCSCC6)nn45)c3)cc2C(F)(F)F)CC1,-7.39% (active),-67.7% (active),-22.4% (active),-13.7% (active),-19.8% (active),-9.25% (active),-59.6% (active),-24.7% (active),-11.6% (active),34.1%
N#Cc1c(-c2ccc(Cl)cc2)nc(SCc2ccc(F)cc2)nc1N1CCNCC1,-36.9% (active),38.6%,86%,78.7%,117%,39.1%,37.9%,83.3%,51.2%,71.3%
O=C(N/N=C/c1ccc([N+](=O)[O-])o1)c1[nH]c2ccc(Br)cc2c1-c1ccccc1,0.483% (active),-5.13% (active),35.7%,38.2%,30.4%,15.6%,21.9%,8.44% (active),18.7%,53.9%
COc1ccc(-n2c(SCC(=O)Nc3ccc(-c4nc5ccccc5[nH]4)cc3)nc3ccccc3c2=O)cc1,-21.2% (active),20.9%,68.5%,-33.7% (active),136%,17.5%,-34.8% (active),28.7%,32.5%,-51.8% (active)
CCCSc1nc(Nc2ccc(/C(C)=N\NC(N)=S)cc2)c(C#N)c(-c2ccc(OC)cc2)n1,71.9%,30.7%,94.5%,28%,97.3%,81%,67.3%,25.3%,56%,86.6%
C/C(=N\NC(N)=O)c1c(O)sc(=O)[nH]c1=O,102%,99.9%,102%,105%,115%,99.7%,114%,91.4%,105%,105%
CS(=O)(=O)c1ccc(-c2nc3ccccn3c2/C=N/Nc2nc(-c3ccc(Cl)cc3)cs2)cc1,82.2%,98%,104%,105%,140%,115%,124%,107%,104%,78%
O=C(O)CCCCCN1C(=O)/C(=C/c2ccc(O)c(O)c2)SC1=S,111%,103%,108%,101%,124%,106%,108%,99.6%,104%,98%
Clc1ccc2c(NCCCn3ccnc3)c3oc4ccccc4c3nc2c1,26.4%,32.1%,38.2%,55%,104%,32.9%,68.4%,61.6%,45%,60.1%
COc1ccc(-c2cc(C(=O)N=Nc3c(O)[nH]c4ccccc34)c3ccccc3n2)cc1OC,99.4%,98%,91%,99.3%,103%,90.2%,109%,97%,92.1%,87.3%
C#C[C@]1(O)CC[C@H]2[C@@H]3CC=C4c5sc(-c6ccc(F)cn6)nc5CC[C@]4(C)[C@H]3CC[C@@]21C,-26% (active),42.8%,59.9%,57.8%,21.2%,49.8%,56.2%,-16.2% (active),44.8%,39.9%
Clc1ccc2c(NCCCN3CCOCC3)c3oc4ccccc4c3nc2c1,23.2%,32.5%,39.6%,64.8%,97.6%,25.8%,74.2%,58.2%,44.2%,76.5%
Nc1cc(-c2c[nH]c3ccc(F)cc23)nc2cc(-c3c[nH]c4ccc(F)cc34)nn12,30.7%,89.8%,115%,96.1%,135%,94.8%,94.4%,112%,93%,81.7%
O=C(CN1CCOCC1)NNc1ncnc2ccccc12,90.9%,102%,69.3%,96.1%,107%,79.3%,64.7%,89.5%,104%,41.6%
